Test results published in PMC5540273 (PLoS ONE, 2017).

Key:
Details in all cases: concentration: 1 μM, replicates: in singlicate; n = 1
[1] = tested on: MTOR
[2] = tested on: MUSK
[3] = tested on: MYLK2
[4] = tested on: MYLK4
[5] = tested on: MYLK
[6] = tested on: MYO3A
[7] = tested on: MYO3B
[8] = tested on: T1, NDR1
T1 construct: gene STK38

[9] = tested on: NDR2
[10] = tested on: NEK10
[11] = tested on: NEK11
[12] = tested on: NEK1
[13] = tested on: NEK2
[14] = tested on: NEK3
[15] = tested on: NEK4
[16] = tested on: NEK5
[17] = tested on: NEK6
[18] = tested on: NEK7
[19] = tested on: NEK9
[20] = tested on: T2, NIK
T2 construct: gene MAP3K14
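Also: KINOMEscan kinase panel screen.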

Compound	%Inh [1] [%]	%Inh [2] [%]	%Inh [3] [%]	%Inh [4] [%]	%Inh [5] [%]	%Inh [6] [%]	%Inh [7] [%]	%Inh [8] [%]	%Inh [9] [%]	%Inh [10] [%]	%Inh [11] [%]	%Inh [12] [%]	%Inh [13] [%]	%Inh [14] [%]	%Inh [15] [%]	%Inh [16] [%]	%Inh [17] [%]	%Inh [18] [%]	%Inh [19] [%]	%Inh [20] [%]
O=C(O)C(F)(F)F.O=c1[nH]ccc2nc(N[C@@H]3CCNC3)nc(Nc3cc(Cl)cc(Cl)c3)c12 [GSK2188764]	9	3	50	36	92.4	59	0	82	68	81	0	28	23	23	17	14	0	13	25	64
Nc1ncc(-c2ccc3nccc(-c4ccncc4)c3c2)cc1S(=O)(=O)N1CCCCC1 [GSK1693850]	100	0	0	10	22	22	0	30	2	54	0	2	8	4	0	18	0	0	15	11
Cl.Cl.NCC(NC(=O)c1cc(-c2cccnc2)c(-c2ccnc3[nH]ccc23)s1)c1ccccc1 (stereo not drawn) [GSK1323434]	10	18	15	98.2	23	39	0	67	13	79	15	13	1	18	24	13	4	0	11	35
Cc1cccc(Nc2nc(N[C@H]3CCCC[C@H]3N)ncc2C(N)=O)c1.Cl [GSK986310]	0	27	7	93.8	29	8	0	27	0	71	0	2	15	19	24	13	10	8	25	23
Cc1ccc(Nc2ccnc(Nc3ccc(C)c(F)c3)n2)cc1O.Cl [GW582868]	15	12	0	29	9	2	0	0	0	0	3	0	1	10	7	4	0	0	0	10
CNc1nccc(-c2ccc3c(N)n[nH]c3c2)n1 [GSK2206003]	11	3	60	97.1	68	53	0	24	9	29	0	4	2	2	0	14	0	0	9	33
CCNc1nccc(-c2c(-c3ccc(F)cc3)ncn2C2CCN(C)CC2)n1	0	97.7	0	0	0	5	0	3	5	0	0	1	0	0	0	5	0	1	0	0
COc1cccc(-c2nc(-c3ccccc3)[nH]c2-c2ccncc2)c1 [SB-610250]	13	0	8	0	0	18	0	9	0	20	26	100	0	11	16	1	4	0	4	0
COc1cc(Nc2nccc(N3CCC(NC(=O)Nc4ccc5c(c4)OCO5)C3)n2)cc(OC)c1OC (stereo not drawn) [GSK1379766]	26	19	10	1	21	18	0	0	9	34	0	46	20	45	26	100	18	29	21	20
O=C(Nc1n[nH]c2nc(-c3ccccc3)ccc12)C1CC1 [SB-708999]	0	13	86	11	30	25	0	0	13	0	36	0	0	2	5	49	24	0	7	18
CSc1ccc(NC2=C(c3ccc(Cl)cc3)C(=O)NC2=O)cc1 [SB-317658]	0	34	10	24	0	18	20	9	9	14	28	4	0	0	0	29	33	0	1	21
Cc1ccc(O)cc1Nc1ccnc2ccc(C(C)(C)C)cc12 [GW856805]	0	27	5	13	25	13	6	18	23	27	23	21	9	39	1	17	20	25	10	31
COC(=O)Nc1nc2ccc(Oc3ccc(NC(=O)Nc4cc(C(F)(F)F)ccc4F)cc3)cc2[nH]1.Cl [GW654607]	34	99.6	33	0	10	0	0	29	0	21	0	0	0	0	0	13	0	19	57	60
CCn1c(-c2nonc2N)nc2c(-c3ccccc3)ncc(OCCCN)c21.O=C(O)C(F)(F)F.O=C(O)C(F)(F)F [GSK260205]	20	0	0	0	33	27	0	23	0	9	1	0	1	7	21	1	0	0	0	30
CCn1cnc2c(NCc3ccccc3)ncnc21 [SKF-96418]	37	0	0	6	0	0	0	30	14	14	0	0	0	24	0	0	0	0	0	32
Cc1cc(-c2c(-c3ccc(F)cc3)ncn2CCCN2CCOCC2)nc(N)n1 [SB-222517]	0	14	1	14	17	17	30	43	14	16	0	33	0	25	0	0	9	0	0	12
COc1cccc2c(-c3ccncc3)c(-c3ccc(F)cc3)nn12 [GW468513]	20	21	0	0	12	4	0	8	0	0	0	0	0	0	4	7	0	0	0	0
COc1ccc(C)c(Nc2ccnc(Nc3ccc(-c4cnc[nH]4)cc3)n2)c1.Cl [GW784041]	0	0	7	0	18	11	27	22	0	0	0	0	2	7	0	14	0	4	0	0
CN(c1ccc(F)c(NC(=O)c2cccc(OC(C)(C)C#N)c2Cl)c1)c1ccc2nc(NC(=O)C3CC3)sc2n1	0	0	0	0	30	0	0	0	29	0	0	3	0	7	1	0	0	8	5	0
O=C1NC(=O)C(c2ccccc2Cl)=C1Nc1cccc(Cl)c1 [SB-342409]	4	8	11	3	9	0	3	1	0	51	0	5	10	56	11	7	1	16	20	0
Nc1ncc(-c2cn[nH]c2)c2scc(-c3ccc4c(c3)CCN4C(=O)Cc3ccccc3)c12 [GSK2593067]	4	64	69	17	4	6	0	0	0	22	87	7	85	0	11	21	3	0	0	3
